This is part of a sample that, as a whole, favours compounds with a hit. Of some 83,000 tested, about 20% had one in any assay.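 Each cell line was grown in a 96-well plate and treated with one concentration of compound for 48 hours. Values below 10 were considered active.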 Activity calls are given as the source filed them.

This assay concerns NCI/ADR-RES ovarian. As to the kind of experiment: NCI-60 one-dose screen, 48 h (100 = growth as untreated, 0 = no growth, -100 = all killed). As to conditions: 10 µM unless noted.
As for `COc1ccc(/C=N/NC(=O)c2c(N)nn(C)c2Nc2ccccc2)cc1Oc1ccccc1`, the growth was 92.6% (inactive).

Regarding `COc1ccc(/C=N/N=C(/c2ccccc2)c2ccc3nc(-c4ccc(Cl)cc4)[nH]c3c2)cc1`, the growth was 85% (inactive).

As for `O=C(Nc1cc(C(F)(F)F)cc(C(F)(F)F)c1)Nc1ccc2oc(=O)ccc2c1`, the growth is 4.16% (active).

Take `COc1ccc(/C=N/NC(=O)CSc2nc(-c3cnccn3)cc(-c3cccs3)c2C#N)cc1OC`: the growth was 96.6% (inactive).

As to `CNC(=O)c1cc(N2CCc3cc(NC(=O)Nc4ccc(N5CCN(C)CC5)c(C(F)(F)F)c4)ccc32)ccn1`, the growth was 97.4% (inactive).

In the case of `Clc1cccc(/C=N/Nc2nc(N/N=C/c3cccc(Cl)c3)nc(N3CCCCC3)n2)c1`, the growth is 95.2% (inactive).

For the molecule `NS(=O)(=O)c1nnc(/N=C/c2c(O)[nH]c3ccccc23)s1`, the growth is 107% (inactive).

On to `COc1ccc(-c2cc(-c3ccc(N(C)C)cc3)n3c(n2)nc2ccccc23)cc1`, for which the growth is 59.5% (inactive).

Consider `Nc1nc(=O)n([C@H]2C[C@H](O)[C@@H](CO)O2)cc1C=O`, for which the growth is 9.49% (active).

Regarding `Cc1ccc(-c2csc(N/N=C/c3cccs3)n2)cc1`, the growth was 92.7% (inactive).

As to `CCCCCCOC(=O)c1cc(-c2ccc(F)cc2)nc2ccccc12`, the growth is 96.1% (inactive).

As to `COc1cc2oc(-c3cccc(NC(=O)c4cccc([N+](=O)[O-])c4)c3)cc(=O)c2c(OC)c1OC`, the growth is 34.6% (inactive).

As for `COc1cccc(N2CCN(C3=C(Cl)C(=O)c4ncccc4C3=O)CC2)c1`, the growth was 81.9% (inactive).

Take `CCCCCCNC(=O)Oc1ccc(/C(=C(/C)c2ccc(Cl)cc2)c2ccc(OCCN3CCCCCC3)cc2)cc1`: the growth is 79.4% (inactive).

`C=C(C)[C@@H]1CC[C@]2(COCCCNCCCN)CC[C@]3(C)[C@H](CC[C@@H]4[C@@]5(C)CC[C@H](O)C(C)(C)[C@@H]5CC[C@]43C)[C@@H]12`: the growth was -65.5% (active).

In the case of `COc1ccc(/C(=N\NC(N)=S)c2ccc(Cl)cc2)cc1OC`, the growth was 7.07% (active).

Take `CN1c2ccccc2Sc2cc(/C=N/Nc3ccnc4cc(Cl)ccc34)ccc21`: the growth is 12.6% (inactive).

With `Cn1c(SCC(=O)c2ccc(F)cc2)nc2ccccc2c1=O`, the growth was 93.6% (inactive).

With `CC(=O)OCCCCN1C=C/C(=C\C(=O)n2ccc3ccccc32)c2ccccc21`, the growth is 109% (inactive).

Consider `O=C(/C=C/c1ccc(F)cc1)Nc1cccc2cccnc12`, for which the growth was 102% (inactive).

For the molecule `CCCCOc1ccc(S(=O)(=O)N2CCN(c3nc(C)cc(N4CCOCC4)n3)CC2)cc1`, the growth is 25.4% (inactive).

As for `CCCNNC(=O)c1ccc(-c2ccc(NC(=O)CCCCCCC(=O)N[C@H](C(=O)N3C[C@H](O)C[C@H]3C(=O)N[C@@H](C)c3ccc(-c4scnc4C)cc3)C(C)(C)C)cc2)cc1`, the growth is 96.7% (inactive).

For the molecule `CCOC(=O)c1cccc(NC2=C(Cl)C(=O)c3nc(C)ccc3C2=O)c1`, the growth was 94.6% (inactive).

For the molecule `CC(C)(C)Nc1nc2c(OCCc3ccccc3)cccn2c1-c1cccc(Oc2ccccc2)c1`, the growth is 7.94% (active).

Consider `O=C(CCCCCCNC(=O)c1csc(Br)n1)NO`, for which the growth is 9.08% (active).

`CCOC(=O)c1c(NC(=O)c2ccc(C(F)(F)F)cc2)sc2c3c(ccc12)OCN(C)C3`: the growth was 51.9% (inactive).

`O=C1C(N2CCN(c3ccccc3)CC2)=C(Cl)C(=O)c2ncccc21`: the growth is 77% (inactive).

As to `COc1ccccc1/C=C1\Oc2ccc(O)c(O)c2C1=O`, the growth is 98.5% (inactive).

For the molecule `COc1cccc2c1C=CC1(O2)Oc2cccc(OC)c2C=C1C` (stereo not drawn), the growth was 4.87% (active).

As for `COc1ccc(C(C)=C(c2ccc(OCCN3CCCCCC3)cc2)c2ccc(OCCN3CCCCCC3)cc2)cc1`, the growth is -60% (active).

Take `O=C(CCCCCCN1CC(=O)N2[C@@H](c3ccccc3Br)c3[nH]c4ccccc4c3C[C@H]2C1=O)NO`: the growth is 83.7% (inactive).

As to `Cc1ccc2c(n1)C(=O)C(Cl)=C(Nc1cccc(C(F)(F)F)c1)C2=O`, the growth was 93.3% (inactive).

In the case of `CCC(=C(c1ccc(OCCN2CCCCCC2)cc1)c1ccc(OCCN2CCCCCC2)cc1)c1ccc(Cl)cc1`, the growth is 29.4% (inactive).

Take `CN1CCN(CCNc2nc(-c3cccc(NS(=O)(=O)c4cccc5c(N(C)C)cccc45)c3)cs2)CC1`: the growth was 86.9% (inactive).

For `CC(Nc1c(C#N)cnc2ccc(-c3cncc(-c4n[nH]c(=O)o4)c3)cc12)c1ccccc1` (stereo not drawn), the growth is 67.7% (inactive).

Take `CC(=O)N(O)CCCCCNC(=O)CCC(=O)N(O)CCCCCNC(=O)CCC(=O)N(O)CCCCCN(CCCCCCCCCC[P+](c1ccccc1)(c1ccccc1)c1ccccc1)CCCCCCCCCC[P+](c1ccccc1)(c1ccccc1)c1ccccc1`: the growth was 73.5% (inactive).

As for `CCOC(=O)C1=C(C)NC(C)=C(C(=O)OC(C)C)C1c1cccc(C#N)c1` (stereo not drawn), the growth was 95% (inactive).

Regarding `Cc1cc2nc(C(Cl)Cl)nc(-c3ccc(S(=O)(=O)N(C)C)cc3)n2n1`, the growth is 26.3% (inactive).

The values are drawn from PubChem BioAssay (NCI).
